Records with an inconclusive call do not appear. Active and inactive are the calls of the source. The calls were made as follows: active = hit-call score of the fitted dose curve at least 0.9, where 1 is the maximum; inconclusive = response in the unintended direction; inactive = score below 0.9.

Chain of Cellular tumor antigen p53 (Homo sapiens) (P04637 whole entry, looked up): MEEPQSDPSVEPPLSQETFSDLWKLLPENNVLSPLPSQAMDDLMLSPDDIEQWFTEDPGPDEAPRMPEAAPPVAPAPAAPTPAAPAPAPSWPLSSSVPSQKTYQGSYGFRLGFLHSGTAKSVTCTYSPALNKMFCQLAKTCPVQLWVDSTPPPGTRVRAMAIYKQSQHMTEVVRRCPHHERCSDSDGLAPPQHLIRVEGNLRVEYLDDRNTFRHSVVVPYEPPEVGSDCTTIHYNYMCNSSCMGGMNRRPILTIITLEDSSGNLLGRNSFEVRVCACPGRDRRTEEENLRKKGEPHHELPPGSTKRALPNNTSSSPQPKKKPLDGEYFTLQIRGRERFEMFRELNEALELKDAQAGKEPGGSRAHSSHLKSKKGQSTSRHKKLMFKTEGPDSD

The experiment has as its target Cellular tumor antigen p53 (Homo sapiens) (UniProt P04637). Nature of the experiment: TOX21_p53_BLA_p3_ratio: Tox21 HCT-116 p53 Agonism Beta-lactamase Assay, Ratio, Phase 3 (AID 2283596). In a few lines: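 HCT116 p53-bla cells (4000/well) given compound in DMSO (217-fold dilution) after 5 h, incubated 16 h at 37C. CCF4-AM substrate 2 h at room temperature; 460/530 nm emission ratio, gain fitted against DMSO.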
In the case of `O=S(=O)(O)c1ccc(Nc2nc(Nc3ccc(C=Cc4ccc(Nc5nc(Nc6ccc(S(=O)(=O)O)cc6)nc(N(CCO)CCO)n5)cc4S(=O)(=O)O)c(S(=O)(=O)O)c3)nc(N(CCO)CCO)n2)cc1`, the AC50 was 41.3 µM (active).
Regarding `CC/C=C\CCOC(=O)c1ccccc1O`, the result was inactive.
With `C=C(C)C1CC=C(C)CC1` (stereo unspecified), the result was inactive.
As for `Oc1ccccc1Cc1ccccc1O`, the result was inactive.
On the same count and under the same terms, next, `CCCC/C=C/C=C\C=O`: “inactive”.
Take `CCCCOCC(C)O` (stereo unspecified): the result was inactive.
Same read-out and setting: for `CCCCNS(=O)(=O)c1ccc(C)cc1` the value was “inactive”; for `C=C(C)C(=O)OCCCCCCCCCCCC`, “inactive”; for `CCCCOCCOC(=O)COc1ccc(Cl)cc1Cl`, “inactive”.
`CC(=O)OC(C)c1ccccc1` (stereo unspecified): the outcome was inactive.
On to `CC1(C)CCC[C@]2(C)[C@H]3CC(=O)O[C@]3(C)CC[C@@H]12`, for which the result was inactive.

The record behind these values is PubChem BioAssay (EPA / NIEHS).
